Rows were chosen to be rich in hits. Some 3.3% of all compounds tested hit in one or more screens of this group.
NPSR antagonist: neuropeptide S receptor (human) antagonism, cAMP. Q6W5P4. 220,000 tested, 1% active. AID 1461. Potency, µM (series often up to 38.3 µM), actives largely listed as inhibitors. CHO-NPSR cells, cAMP TR-FRET, antagonist mode; note: nearly all actives have a fitted effect of over 50% in size
Target sequence (Q6W5P4 whole entry, looked up): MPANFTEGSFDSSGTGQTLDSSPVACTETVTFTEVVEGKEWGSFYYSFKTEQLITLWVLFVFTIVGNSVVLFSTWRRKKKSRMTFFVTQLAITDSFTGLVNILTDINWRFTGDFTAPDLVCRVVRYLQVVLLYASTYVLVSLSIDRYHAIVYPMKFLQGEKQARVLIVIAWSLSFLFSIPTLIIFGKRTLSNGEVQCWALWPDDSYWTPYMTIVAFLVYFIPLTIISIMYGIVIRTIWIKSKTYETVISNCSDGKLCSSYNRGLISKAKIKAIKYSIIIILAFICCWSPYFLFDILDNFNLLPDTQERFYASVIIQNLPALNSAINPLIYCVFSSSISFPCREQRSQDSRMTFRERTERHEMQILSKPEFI
Tau fluor cs: counter-screen for tau fibril formation inhibitors; tau K18 P301L Alexa594 fluorescence, heparin fibrillization; Potency, µM (doses to about 57.7 µM); 280,000 tested, 0.93% active; note: nearly all actives have a fitted effect of over 55% in size
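Human K18 P301L tau (15 uM unlabeled plus 0.24 uM Alexa 594-labeled, final) in 100 mM sodium acetate pH 7 was mixed with compound and 20 uM heparin and incubated 6 hr at 37 C.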
Tau fibril FP: tau fibrillization inhibition (FP); 280,000 tested, 0.39% active; Potency, µM (titrated, usually from 57.7 µM), actives largely listed as inhibitors; AID 1468; P10636; K18 P301L tau heparin fibrillization, Alexa594 FP, 6 h; note: nearly all actives have a fitted effect of over 55% in size
Target sequence (P10636 561-689 P618L limits assumed): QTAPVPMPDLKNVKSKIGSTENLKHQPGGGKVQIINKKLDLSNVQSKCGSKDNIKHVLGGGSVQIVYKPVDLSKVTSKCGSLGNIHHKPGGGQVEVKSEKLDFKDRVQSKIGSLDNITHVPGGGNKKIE
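Steps: dispense K18 P301L tau (15 uM plus 0.24 uM Alexa 594 tracer, final) in pH 7 sodium acetate; add compound; add heparin (20 uM final); incubate 6 hr, 37 C; add ThT (30 uM final); after 1 hr ambient, read FP.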
Luc counter: counter-screen: inhibitors of Kinase-Glo firefly luciferase | Q27757 | Kinase-Glo luciferase, ATP luminescence, 8 min | Potency, µM (top dose mostly 38.3 µM), usual class: inhibitors | 200,000 tested, 0.28% active | AID 1379; note: nearly all actives have a fitted effect of over 60% in size
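Compounds were added to a substrate mix at pH 7.2 (50 mM imidazole, 10 uM ATP, within the enzyme's linear range), followed by Kinase-Glo detection reagent; luminescence was measured after 8 minutes at ambient temperature.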
Tau fibril ThT: blocks human tau fibril formation measured by thioflavin T; P10636; recombinant tau K18 P301L (four-repeat tau fragment), heparin-induced fibrillization, ThT fluorescence; Potency, µM (doses to about 57.4 µM), actives largely listed as inhibitors; 270,000 tested, 2.1% active; note: nearly all actives have a fitted effect of over 55% in size
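Aggregation was driven by heparin (20 uM final) acting on recombinant tau […] bearing P301L in 100 mM sodium acetate pH 7; fibrils were detected with Thioflavin T.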
A number is an active result; [ ] = another dose, or the depositor's remark. Calls come from the whole dose curve; as a rule, active = well fitted curve in the direction sought with a large enough effect; inconclusive = small, poorly fitted or top-dose-only effect, or another doubt; inactive = no such curve, though single readings can be large; an effect the other way counts as inactive or inconclusive.

Results for CC(=O)c1ccc(S(=O)(=O)N2CCCC2)cc1 ?
NPSR antagonist: inactive; Tau fluor cs: inactive; Tau fibril FP: inactive; Luc counter: inactive; Tau fibril ThT: inconclusive

How did COc1cccc(C2CC(=O)N3CN(C4CCCCC4)CSC3=C2C#N)c1 (stereo not drawn) do in these assays?
Tau fluor cs: inactive; Tau fibril FP: inconclusive; Tau fibril ThT: 35µM

What do the screens show for `C/C(=N\NC(=O)c1ccccc1O)C1C(=O)c2ccccc2C1=O`?
NPSR antagonist: inconclusive; Tau fluor cs: inconclusive; Tau fibril FP: inactive; Luc counter: inactive; Tau fibril ThT: 5.01µM

What do the screens show for `CC1(C)C(=O)C(c2ccccc2)=C2CN3C(=O)N(CCc4ccccc4)C(=O)C3(Cc3ccc(C(F)(F)F)cc3)C=C21` (stereo not drawn)?
Tau fluor cs: inconclusive; Tau fibril FP: inactive; Luc counter: inactive; Tau fibril ThT: inconclusive

How did CCOC(=O)C1=c2s/c(=C\c3ccncc3)c(=O)n2C(N)=C(C(=O)OC)C1c1ccncc1 (stereo not drawn) do in these assays?
NPSR antagonist: inactive; Tau fluor cs: inactive; Tau fibril FP: inactive; Luc counter: inactive; Tau fibril ThT: inconclusive

What do the screens show for `Cc1ccc(-n2cnc3cc(C(=O)NCc4ccccc4Cl)ccc32)c(C)c1`?
Tau fluor cs: inactive; Tau fibril FP: inactive; Tau fibril ThT: inactive

What do the screens show for `COc1ccc(C2CC(=O)N3CN(C4CCCCC4)CSC3=C2C#N)cc1` (stereo not drawn)?
Tau fluor cs: inactive; Tau fibril FP: inconclusive; Tau fibril ThT: 18µM

How did CCOc1ccc(CN2C(=O)c3ccccc3Sc3ccc(C(=O)NC4CCC(C)CC4)cc32)cc1 (stereo not drawn) do in these assays?
Tau fluor cs: inactive; Tau fibril FP: inactive; Tau fibril ThT: inactive

What do the screens show for `O=C(NNc1c2ccccc2nc2ccccc12)c1ccc(O)cc1O`?
NPSR antagonist: inactive; Tau fluor cs: 13µM[quencher]; Tau fibril FP: inactive; Luc counter: inactive; Tau fibril ThT: 2.2µM

How did CCOc1ccc(NC(=S)NNc2ccnc3cc(Cl)ccc23)cc1 do in these assays?
NPSR antagonist: inactive; Tau fluor cs: inconclusive; Tau fibril FP: inactive; Luc counter: inactive; Tau fibril ThT: 13µM

How did CC1CC(=O)C2=C(C1)Nc1ccccc1SC2c1ccc(F)cc1 (stereo not drawn) do in these assays?
NPSR antagonist: inactive; Tau fluor cs: inconclusive; Tau fibril FP: inactive; Luc counter: inactive; Tau fibril ThT: inactive

What do the screens show for `CCc1nnc(NC(=O)CSc2nc3c(cc2C#N)CCC3)s1`?
NPSR antagonist: inconclusive; Tau fluor cs: inactive; Tau fibril FP: inactive; Luc counter: inactive; Tau fibril ThT: 2µM

What do the screens show for `N#Cc1cc(Oc2cccc3cccnc23)c(-n2nnc3ccccc32)cc1C#N`?
NPSR antagonist: inconclusive; Tau fluor cs: 16µM[quencher]; Tau fibril FP: inactive; Tau fibril ThT: inactive

How did O=C(NCc1cccs1)O[C@H]1C[C@H]2CC[C@@H]1C2 do in these assays?
Luc counter: inactive[7.66 µM]

How did CCN(CC)c1ccc(/C=N/NC(=O)c2cccc(S(=O)(=O)Nc3ccccc3OC)c2)c(O)c1 do in these assays?
NPSR antagonist: inactive; Tau fluor cs: 7.9µM[quencher]; Tau fibril FP: inconclusive; Luc counter: inactive; Tau fibril ThT: inactive

What do the screens show for `CC(=O)Nc1sc(N/N=C\c2ccccc2F)nc1-c1cccs1`?
NPSR antagonist: inactive; Tau fluor cs: inconclusive; Tau fibril FP: inactive; Luc counter: inactive; Tau fibril ThT: 8.9µM

Results for CCCNS(=O)(=O)c1ccc2nc(NC(=O)c3ccc(F)cc3)sc2c1 ?
Tau fluor cs: inactive; Tau fibril FP: inconclusive; Tau fibril ThT: 28µM

Results for O=C(O)c1cc(-c2ccc3c(c2)OCO3)nc2ccc(Br)cc12 ?
NPSR antagonist: 6.3µM; Tau fluor cs: inactive; Tau fibril FP: inactive; Luc counter: inactive; Tau fibril ThT: inactive

How did c1csc(-c2nc3c4ccccc4c4ccccc4c3[nH]2)c1 do in these assays?
NPSR antagonist: inactive; Tau fluor cs: 13µM[quencher]; Tau fibril FP: inconclusive; Luc counter: inactive; Tau fibril ThT: inconclusive

What do the screens show for `CC(=O)Nc1sc(NC(=O)c2ccccc2)nc1-c1cccs1`?
NPSR antagonist: inactive; Tau fluor cs: inactive; Tau fibril FP: inactive; Luc counter: inactive; Tau fibril ThT: inconclusive

What do the screens show for `N#CC1=C2SCC(O)(c3ccccc3)N2C(=O)CC1c1ccccc1` (stereo not drawn)?
NPSR antagonist: inactive[7.67 µM]; Tau fluor cs: inactive; Tau fibril FP: inactive; Luc counter: inactive; Tau fibril ThT: inconclusive

Results for O=C(CNC(=O)c1ccc(Cl)cc1)OCc1cc(=O)n2nc(C3CCCCC3)sc2n1 ?
Tau fluor cs: inactive; Tau fibril FP: inactive; Tau fibril ThT: inconclusive

What do the screens show for `C[C@H]1Cc2c(COc3ccccc3)nc3c(c2CO1)CN(C(=O)c1cc(I)ccc1F)CC3`?
Tau fluor cs: inactive[11.6 µM]; Tau fibril FP: inactive[11.6 µM]; Luc counter: inactive[7.66 µM]; Tau fibril ThT: inactive[11.5 µM]

How did CCOC(=O)c1ccc(NC(=O)c2c(NCc3cccs3)sc3c2CCCCC3)cc1 do in these assays?
Tau fluor cs: inactive; Tau fibril FP: inconclusive; Tau fibril ThT: 22.4µM

What do the screens show for `COC(=O)C1=C(C)NC(=O)/C1=C\c1cc(C)n(-c2ccccc2)c1C`?
NPSR antagonist: inactive; Tau fluor cs: inconclusive; Tau fibril FP: inactive; Luc counter: inactive; Tau fibril ThT: 13µM

Results for NC(=S)N=Nc1c(O)[nH]c2ccccc12 ?
NPSR antagonist: inactive; Tau fluor cs: inactive; Tau fibril FP: inactive; Luc counter: inactive; Tau fibril ThT: inconclusive

What do the screens show for `CCCCNC(=O)C(CC)Sc1nc2ccccc2c(=O)n1CCc1ccc(OC)c(OC)c1` (stereo not drawn)?
Tau fluor cs: inactive; Tau fibril FP: inactive; Tau fibril ThT: inactive

How did Cc1ccc(NC(=O)CN(C)S(=O)(=O)c2cnc[nH]2)cc1 do in these assays?
Tau fluor cs: inactive; Tau fibril FP: inactive; Tau fibril ThT: inactive

How did Cc1[nH]n(-c2ccccc2)c(=O)c1N=Nc1ccc2c(c1)OCCO2 do in these assays?
NPSR antagonist: inactive; Tau fluor cs: inconclusive; Tau fibril FP: inactive; Luc counter: inactive; Tau fibril ThT: 3.5µM

How did O=C(N=Nc1c(O)[nH]c2ccccc12)c1ccc2c(c1)OCO2 do in these assays?
NPSR antagonist: inactive; Tau fluor cs: inactive; Tau fibril FP: inactive; Luc counter: 10µM; Tau fibril ThT: inconclusive

What do the screens show for `O=C(O)c1cc(-c2ccc(/C=C3\NC(=O)N(c4ccccc4)C3=O)o2)ccc1Cl`?
NPSR antagonist: inactive[7.67 µM]; Tau fluor cs: inactive; Tau fibril FP: inactive; Tau fibril ThT: inconclusive

What do the screens show for `Cc1c(Cl)cccc1NS(=O)(=O)c1ccc2c(c1)C1C=CCC1C(c1ccc(C(=O)O)cc1)N2` (stereo not drawn)?
NPSR antagonist: inactive; Tau fluor cs: inconclusive; Tau fibril FP: inconclusive; Tau fibril ThT: 25µM

What do the screens show for `Cc1cc(C)cc(NS(=O)(=O)c2ccc3[nH]cc(C(=O)NCCc4ccccc4)c(=O)c3c2)c1`?
Tau fluor cs: inconclusive; Tau fibril FP: inconclusive; Tau fibril ThT: inactive

Results for Oc1ccccc1-c1nc2c3ccccc3c3ccccc3c2[nH]1 ?
NPSR antagonist: inactive; Tau fluor cs: 10µM[quencher]; Tau fibril FP: inactive; Tau fibril ThT: inconclusive
